The campaign covered roughly 31,000 sequences. About 1,400 (4.5%) were called active.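 The calls were made as follows: active = median seed-adjusted z-score above 1 or below -1; inactive = the rest.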 The full list was thinned out, with actives kept by preference.
Assay: Novel Modifiers of Survival Motor Neuron (SMN) Protein: Gene Identification via Genome-wide siRNA Screen;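 also: luminescence tracks full-length SMN protein made from the SMN2 reporter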
Details: HEK293T SMN2-luciferase reporter, siRNA knockdown, 72 h; actives lie on both sides
Outline: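 HEK293T cells stably carrying an SMN2 promoter/splicing cassette–luciferase reporter were reverse-transfected with 1 pmol siRNA per well (druggable-genome library, 3 siRNAs per gene) and grown 72 h at 37 °C. Luminescence, normalized to negative-control siRNA and log10-transformed, was scored as MAD.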

Sequence | median seed-adjusted z-score
CGGAAGGUGUAUGAACUGATT against ICAM1 | 0.345 (inactive)
CAACCACUGUGAGACGAAATT against MFGE8 | 0.0367 (inactive)
GCUAUUUGCUGGCUACAAATT against POLR2J3 | -5.42 (active)
GACUUUGCAUUUCCUAGUATT against HSPA1A | -0.833 (inactive)
CCCUGUCUAUAAUUUCUUUTT against DGCR8 | -0.266 (inactive)
GGAUGUAAGUUGUCCAAUATT against SUZ12 | -1.65 (active)
AGAUAGUUCUGGAACUGGATT against HES2 | -0.186 (inactive)
CCCAAUUCAGAUUACUACATT against POLN | -0.129 (inactive)
GAUAUGACCGCGAAACCAATT against RPA4 | 0.132 (inactive)
GAGGCGCACUUCAAGCAUATT against CENTA1 | -0.555 (inactive)
GCCUUCCACGCUUUCCUGATT against RGS16 | 0 (inactive)
CUUUGUCAGAGAUCACUUATT against PIPOX | 1.06 (active)
GAGCGAAGAUGUCCGAAAATT against MIPEP | -0.169 (inactive)
GCAGCUGCCGGAAAUGUUATT against KRT81 | -0.0955 (inactive)
CAAUGUUUACUACAAUGAATT against TUBB2B | 0.935 (inactive)
GUGUCUCUGCUCUAAGUAATT against B4GALT1 | 0 (inactive)
UGAGGAUAGUGGGUCUGUATT against MEIS3 | 0.207 (inactive)
AGAAGGUGACUCAAAGAAUTT against WFDC1 | 0.152 (inactive)
CCGUCAAGGUGUAUUUUGATT against PPIB | 0.038 (inactive)
CCUACUCAAUGUGAUAUAUTT against ADAMDEC1 | 0.0106 (inactive)
GAAUCAACAAGAUUGGGAATT against CBS | -0.0696 (inactive)
GCAUCCUCAUCAACCGCAATT against SAPS1 | 1.16 (active)

Sequence | median seed-adjusted z-score
CAGCACUAUUAGACAGGAATT against ZBTB40 | 0.187 (inactive)
CCCUCGACAGAGUCAGUUUTT against NPC1 | -0.195 (inactive)
CAAAGUAUCGGGUCAUCUATT against DMRTA1 | -0.162 (inactive)
CGAUUACGCUUCAGAGAUATT against PTP4A2 | -1.45 (active)
AAGUGUGCCUGAAUACUAUTT against KHDRBS2 | -0.335 (inactive)
CAAUGUUAGGAGUCAGUCATT against ACTL6A | 1.11 (active)
GGUAUACAAGGAAAGGUUATT against EIF4E | -0.404 (inactive)
GGAUUUGCCUUACCACUAATT against PPP2R5C | 1.14 (active)
GGCCUAACCAUAUGCCUAUTT against SS18 | 0.34 (inactive)
CACCUACUGUAGAGGUGAATT against GPRC6A | 0 (inactive)
AGCCUUUAAUCAUUUCUCATT against ZNF85 | -1.01 (active)
ACCUGAUGGUGGGCGCAAATT against MYBPC3 | 0.304 (inactive)
GAAUUGGAGAGGCAACAAATT against LMO7 | 0.417 (inactive)
GGGACGAGAUCAACGAGAATT against KIF5A | -0.348 (inactive)
CCCAUUUCGGACUCCAAAATT against IRX3 | -0.285 (inactive)
GCUCAAGGCAUUCUACAAATT against SLC25A1 | 0.252 (inactive)
CCAUCGGAAUCUUGACGAATT against MX1 | -1.49 (active)
CAUGGACCCUGAUGACAUATT against UROD | 1.11 (active)
CGUCAACGAUCGGAAGAAATT against TTLL9 | 0.0534 (inactive)
CCACAACGGACAGUCCAUATT against CYP17A1 | -1.39 (active)
AGAAGAUUCUUGUAUUUAUTT against IL24 | -0.125 (inactive)
GGAGGUCUAUAUUAUAAGATT against CFHR4 | -0.0972 (inactive)

Sequence | median seed-adjusted z-score
GAAGAACCCUGGUCUUUCATT against CARD14 | -0.104 (inactive)
AGGAGAUCGUCGUCACUGATT against NNMT | -0.095 (inactive)
GCACCUACUUCAUCUAUAGTT against EDA | 0.316 (inactive)
UGAGCGAGUUGAUUUCACATT against ATF5 | 0.233 (inactive)
GAAUUGGAAGAAGAUAUCATT against RHOBTB3 | 0.256 (inactive)
GCUCGGAUAUGCUCCAGGATT against TMPRSS5 | 1.25 (active)
GCAUUACAGUCUGAAUUGATT against PTPDC1 | -0.191 (inactive)
GGCUGUAUGAGCACCGUUATT against TGIF1 | 0.303 (inactive)
CCCUACAUGUGAACAACGATT against PRPF8 | -1.54 (active)
GGUGGUAUCCUGUUCACAATT against TM9SF4 | -0.0191 (inactive)
CCAACGACCUGGUUAUGAATT against FBP1 | -0.221 (inactive)
ACUCCUCUCUGUUAAUGGATT against LIN7C | 0.021 (inactive)
CCACUAGCUGAUUACUAUATT against MED6 | -2.15 (active)
CUCUAGGAGUGACCACGAATT against LYPLAL1 | -0.425 (inactive)
GCGACUCCUAGAGAACAAATT against LSG1 | 1.31 (active)
CCAGAUAAAUCUAUAGCAATT against RCOR1 | -1.13 (active)
CAGAUGAAAUACUACUUCUTT against ARD1A | -1.05 (active)
GUUCCAUCCUGAUUCAAAUTT against PIGM | 1.36 (active)
CCUCAUAAGUGUAAGAUAUTT against ZNF799 | -1.02 (active)
AGCACAAGGUGGAACCGGUTT against CYGB | -0.34 (inactive)
CUACAAGACAGGCAAUCUATT against IFI30 | 0.401 (inactive)
CUGAGAUACUGCAAGCUGATT against IL5RA | -0.357 (inactive)

Sequence | median seed-adjusted z-score
CAGGUGAUGUGAUAUCAUATT against VGLL2 | -0.0234 (inactive)
CCAAUACAGUGGACAGUUATT against EMR1 | 0.255 (inactive)
GCAUCUGCGAUGUGAGGAATT against RYBP | 0.831 (inactive)
CGGUAUUAUUGUCAUUGCATT against UBE2K | 0.497 (inactive)
ACCUCUACGUGGUCAGCUATT against DPP9 | -0.224 (inactive)
CCAGGUUUAUGUAGAAGUUTT against NMI | 0.982 (inactive)
CAUUAACAUUGUUCGCAAATT against ACO2 | -1.57 (active)
CCUGGACGAGUUUAUAAUATT against AP1S3 | 0.153 (inactive)
CCCAUUCCCUGUGCUCCAATT against CARD10 | -0.929 (inactive)
GACCGAGAAGUACCGCUGATT against HBZ | -0.0054 (inactive)
GGCUGGUACCUGGAUGAGATT against FTCD | -0.27 (inactive)
CGACAACAUAUGUUCCGGATT against TNFRSF11B | 0.582 (inactive)
GGCUAUAGGGUGUAUAUUUTT against CDK8 | -1.47 (active)
CAAACAUCUAUGCAGCAAATT against MS4A8B | 0.207 (inactive)
GGCAAACGAGUGUGCUUCATT against FAM47B | -0.0631 (inactive)
CUCAGAGAAUAAUCACAAATT against PER2 | -0.113 (inactive)
CCUGAUGUCUUAUCUCAGATT against ZNF398 | 0.119 (inactive)
GGGCUGCACCAAAGCCUAUTT against KLF14 | 0.0241 (inactive)
GCUUUGAGAUUUUCGAGGATT against MYO1B | 0.903 (inactive)
GGCUGUCCGACUCAACAUATT against SIGLEC12 | 0.226 (inactive)
GGAUCUAUCUCAUCAAACATT against NDUFC1 | 0 (inactive)
GCAAGGGUCUCGGAUUAUATT against TMPRSS12 | 0.0961 (inactive)

Sequence | median seed-adjusted z-score
GAACUAUAUUCUUCUGUGATT against CDH1 | -0.24 (inactive)
GCAAGACCGUGAGACAACUTT against SENP7 | 0.547 (inactive)
GCUUUGGAGUCACAGGUCATT against EYA3 | -0.0191 (inactive)
GCUCCUCGUUUGUAGAAGATT against SLIT3 | -0.453 (inactive)
GCAGCUCCGAAUUCAGGAATT against TFE3 | -0.0442 (inactive)
AGCUCAAGAAGUACACCAATT against CHST12 | 0 (inactive)
UGAAAUGGAUGAAAACCUATT against SNAP25 | 0 (inactive)
GCAAUCUUGUUGUACACCATT against ZNF432 | -0.124 (inactive)
GAAUGUCCCUUUAACUGCATT against NFXL1 | 0.118 (inactive)
GCUAAAUGGAGGAGACUAATT against HHEX | -0.428 (inactive)
CCCUCGGGAUCACACUUAUTT against MFSD1 | -0.0833 (inactive)
CAACCAUGUUCAGUAUAGATT against SPINK9 | 0.392 (inactive)
GGAUUACAGCAGGUGCAGATT against MED8 | -1.61 (active)
CCUUCACACGUACCACAAATT against TEKT2 | -0.349 (inactive)
GCCCAUUAAUAUUAUAGGUTT against LAP3 | 0.0175 (inactive)
CCUUGAUCCUCGACUGUAATT against COL5A1 | -0.00475 (inactive)
CACUUAUUCUGGUCCUUCATT against ELOVL3 | 0 (inactive)
GGAUCAGUUUGACAGUUUUTT against RNPEP | -0.236 (inactive)
GAUCGAAUCUUUAAGGUCUTT against EIF2C1 | 0.215 (inactive)
CGACAAUGUUAAGUUCAUATT against SULT6B1 | 0 (inactive)
